# Screening results deposited in PubChem by National Center for Advancing Translational Sciences (NCATS).
# AmpC inh no detg: blocks E. coli AmpC beta-lactamase in detergent-free assay; 330,000 compounds, 0.52% hits; Potency, µM (titrated, usually from 57.1 µM), without a hit: at the highest dose activity change, negative = inhibition, hits mostly inhibitors; P00811; AmpC nitrocefin hydrolysis, absorbance 480 nm, 0.0001% Triton;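 further: plate controls were no compound for no effect and no enzyme for full effect; nearly all actives have a fitted effect of over 20% in size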
# Target sequence (P00811 whole entry, looked up): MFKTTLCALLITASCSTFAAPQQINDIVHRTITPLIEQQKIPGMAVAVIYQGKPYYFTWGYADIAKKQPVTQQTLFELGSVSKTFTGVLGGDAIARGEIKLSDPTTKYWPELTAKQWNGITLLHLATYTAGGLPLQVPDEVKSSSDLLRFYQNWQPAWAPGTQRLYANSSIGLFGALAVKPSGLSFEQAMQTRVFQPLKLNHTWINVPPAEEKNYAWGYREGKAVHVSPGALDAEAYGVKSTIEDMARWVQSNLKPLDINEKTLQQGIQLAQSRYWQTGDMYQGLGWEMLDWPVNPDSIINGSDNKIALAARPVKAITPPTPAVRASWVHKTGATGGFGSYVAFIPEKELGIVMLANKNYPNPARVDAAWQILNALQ
#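 20 mM phosphate pH 7.0 + 0.01% (detergent screen) or 0.0001% Triton X-100; 5.3 nM AmpC reagent; cpd preinc 15 min RT; nitrocefin (800 uM stock) to start; A480 q20 s × 4 min; Activity was normalised to no-enzyme and no-compound control wells.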
# LmPK inhibitor: blocks Leishmania mexicana pyruvate kinase activity; Q27686; purified LmPK, Kinase-Glo ATP luminescence, 1 h; Potency, µM (titrated, usually from 57.5 µM), for inactives: at the highest dose activity change, negative = inhibition, most hits filed as inhibitors; 290,000 compounds, 0.37% hits; AID 1721
#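 Purified LmPK (0.1 nM) with 0.5 mM PEP and 0.1 mM ADP in imidazole buffer pH 7.2 with MgCl2/KCl, 1 h at room temperature. ATP formed was read by luciferase luminescence and normalized to no-enzyme and uninhibited controls.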
# AmpC detergent: AmpC beta-lactamase inhibition with detergent present. P00811. AmpC hydrolysis of nitrocefin, absorbance 480 nm, 0.01% Triton. Potency, µM (doses to about 114 µM), inactives show top-dose activity change, negative = inhibition, hits mostly inhibitors. 370,000 compounds, 0.041% hits. AID 485294;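 further: 0% = no-compound wells and -100% = no-enzyme wells; nearly all actives have a fitted effect of over 25% in size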
#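 AmpC (5.3 nM in the dispensed reagent) in 20 mM phosphate pH 7.0 with 0.01% (detergent screen) or 0.0001% Triton X-100 was preincubated with compounds for 15 min at room temperature. Nitrocefin was then added from an 800 uM solution, and hydrolysis was followed at 480 nm.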
# RE007 growth inh: less growth of the S. pombe RE007 Vpr strain | S. pombe RE007 Vpr strain, BacTiter-Glo ATP luminescence, 24 h | Potency, µM (doses to about 92.2 µM), without a hit: at the highest dose activity change, negative = less growth, actives largely listed as inhibitors | 360,000 compounds, 0.21% hits | AID 651644; active means well fitted falling curve with a large enough effect; inconclusive means small, poorly fitted or top-dose-only effect; inactive means no such curve, though single readings can be large or run the other way; further: nearly all actives have a fitted effect of over 50% in size
#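 Fission yeast RE007 carrying one integrated HIV-1 vpr copy, seeded at OD 0.01 in PMG+AL medium with 23 nL pinned compound. Grown 24 h at 30 degrees; viability read by BacTiter-Glo luminescence after 5 min.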
# Giardia FBPA inh: Giardia lamblia aldolase inhibition; A8B2U2; purified Giardia FBPA; Potency, µM (highest dose often 59.6 µM), inactives show at the highest dose activity, negative = inhibition, actives largely listed as inhibitors; 290,000 compounds, 0.71% hits; further: nearly all actives have a fitted effect of over 55% in size
# Target sequence (A8B2U2 whole entry, looked up): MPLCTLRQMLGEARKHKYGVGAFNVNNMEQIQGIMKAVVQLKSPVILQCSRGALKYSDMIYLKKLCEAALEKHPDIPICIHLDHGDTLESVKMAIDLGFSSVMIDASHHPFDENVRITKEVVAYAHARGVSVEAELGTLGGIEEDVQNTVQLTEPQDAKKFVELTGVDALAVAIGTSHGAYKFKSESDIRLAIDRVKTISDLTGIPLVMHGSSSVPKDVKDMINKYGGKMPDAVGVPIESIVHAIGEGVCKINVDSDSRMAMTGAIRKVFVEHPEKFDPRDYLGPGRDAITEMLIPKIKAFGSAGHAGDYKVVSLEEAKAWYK
#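 40 nM FBPA preincubated 10 min at RT with compound (up to 57.5 uM final), then substrate plus GAPDH/TPI/NAD/arsenate coupling and diaphorase/resazurin added. Fluorescence read after 20 min at RT, 525/598 nm.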
# Tb PYK inh: T. brucei pyruvate kinase inhibition. TbPYK enzyme, Kinase-Glo Plus ATP luminescence, 45 min. Q57TT1. 410,000 compounds, 0.12% hits. Potency, µM (top dose mostly 76.8 µM), without a hit: at the top dose activity, negative = inhibition, hits mostly inhibitors; further: nearly all actives have a fitted effect of over 50% in size
#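 ADP (130 uM final) triggers the TbPYK reaction after compound addition; incubation is 45 min at room temperature. Kinase-Glo Plus is then added and luminescence imaged. Normalized data are fitted to concentration-effect curves.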
# * marks the source's active call; other numbers are inactive results; u = inconclusive; x = no result shown; ! = not confirmed by another sample; [ ] = another dose, or the depositor's remark. Only some compounds are listed: those with a hit (about 1.4% of all), similar ones and a draw of the others. Unless noted, the call rests on the fitted dose curve; in most records, active means well fitted curve in the direction sought with a large enough effect; inconclusive means small, poorly fitted or top-dose-only effect, or another doubt; inactive means no such curve, though single readings can be large; an effect the other way counts as inactive or inconclusive. Unless noted, on the % scale 0 is the no-effect control and ±100 the full control effect; potency means the concentration at half of the fitted maximal effect.
SMILES,AmpC inh no detg,LmPK inhibitor,AmpC detergent,RE007 growth inh,Giardia FBPA inh,Tb PYK inh
COc1cccc(C2NC(=S)NC3=C2CCc2ccccc23)c1 (stereo not drawn),-31%,3%,-2%,9%,16µM*,-11%
O=C1NC(=O)N(CCc2ccc(F)cc2)C(=O)/C1=C/c1cccs1,-36%,2%,u,31%,3%,-12%
COc1ccc(C2C=C(c3ccccc3)Nc3nc(NC(=O)/C=C/c4ccc(F)cc4)nn32)cc1 (stereo not drawn),x,x,13%,x,x,0%
CC(=NNC(=S)N1CC2CCC(CC2)C1)c1nccs1,x,x,x,32µM*,x,u
CCOC(=O)c1ccc(CC(=O)c2ccc(O)c(O)c2O)o1,-42%,6%,4%,4%,11µM*,-1%
NS(=O)(=O)c1ccc(NC2=CC(=O)C(=O)c3ccccc32)cc1,-40%,-7%,u,-27%,2.5µM*,-12%
CCN(CC)c1ccc(NS(=O)(=O)c2ccc3c(c2)CCCN3C(C)=O)c(C)c1,x,x,1%,x,x,4%
O=C(Oc1ccc2c(c1)OCO2)c1cc2c(s1)CCC2,16µM*,-9%,-12%,-16%,u,-5%
Cc1cc(Br)ccc1NC(=O)c1cc2c(=O)n(C)c3cc(Cl)ccc3c2s1,x,x,3%,x,x,0%
CC(=O)c1cc2c(=O)c3cc(C)ccc3oc2nc1C,-13%,14µM*,-2%,-14%,-2%,-16%
C=CCn1c(-c2ccc(Cl)cc2)c[nH]c1=S,-17%,7.9µM*,u,8%,-27%,u
COc1cc(/C=C/c2nc3cc(Cl)ccc3c(=O)n2-c2ccc(C)cc2C)cc(OC)c1OC,x,x,6%,x,x,-2%
O=C1NC(=S)N(Cc2ccco2)C(=O)/C1=C\c1cccs1,-60%,17%[11.5 µM],45µM*,x,16µM*,x
O=C(O)CC1(CC(=O)N2CCC(C(=O)O)CC2)CCCC1,-53%,7%,45µM*,-12%,8%,-3%
CCOC(=O)c1ccc(N2C(=O)CC(N3CCOCC3)C2=O)cc1 (stereo not drawn),-4%,-4%,-9%,35µM*,3%,4%
Cc1cccc(C)c1OCC(=O)N=Nc1c(O)[nH]c2ccc(Br)cc12,-27%,3%,-12%,7%,-3%,-1%
O=C1c2ccccc2C(=O)C1c1ccc2ccccc2n1,-10%,14µM*,-4%,-13%,0%,1%
Cc1ccc2nc(NC(=O)c3ccc(Br)o3)sc2c1,-34%,-10%,-19%,-11%,6%,-2%
O=C(N/N=C/c1c[nH]c2ccccc12)c1cc(Cl)ccc1O,16µM*,0%,-9%,-1%,9%,6%
CCOC(=O)N1CCN(C(=O)c2ccc(-n3c(=S)[nH]c4ccccc4c3=O)cc2)CC1,-59%,7%,-1%,-1%,0%,-5%
CCOc1ccc(C(=O)Nc2cccc(C)n2)cc1,-25%,16µM*,-12%,u,-12%,-14%
Cn1cccc1C(=O)OCc1csc(-c2ccccc2)n1,-25%,14µM*,-6%,-29%,-8%,-7%
Cc1ccc(O)c(CP(=O)(c2ccccc2)c2ccccc2)c1,-30%,2%,-8%,10%,-4%,0%
OCCN(CCO)c1cc2c3ccccc3ccc2c2ccccc12,x,x,x,u,x,4%
O=C(Nc1cc(Cl)ccc1Cl)C1CCCO1 (stereo not drawn),-1%,-1%,u,u,1%,-1%
SMILES,AmpC inh no detg,LmPK inhibitor,AmpC detergent,RE007 growth inh,Giardia FBPA inh,Tb PYK inh
COC(=O)c1ccc(-c2csc(NC(=O)c3ccc(S(=O)(=O)N4CCc5ccccc5C4)cc3)n2)cc1,-32%,0%,3%,-6%,12%,5%
Cc1ccc(-n2nnc(-c3nccn3C)n2)cc1,-2%,14µM*,10%,u,1%,u
N.N.O=C(O)C1(C(=O)O)CCC1.[Pt],x,x,x,x,18µM*!,u
C=CCN1c2ccc(Br)cc2C(=O)CS1(=O)=O,4µM*,x,-1%,1%,x,-2%
Oc1ccc(COC2CCCC2)c2cccnc12,-7%,x,u,x,x,x
O=C(/C=C\Nc1ccc2c(c1)OCO2)c1ccccn1,-25%,3.5µM*,0%,-20%,-1%,-23%
CCCCc1ccc(NS(=O)(=O)c2cc3c4c(c2)CC(=O)N4CCC3)cc1,x,x,7%,x,x,-1%
COc1cc([N+](=O)[O-])c2ncsc2c1,-9%,-2%,-4%,0%,-9%,8%
O=C(Cn1cc(C(=O)c2ccco2)c2ccccc21)Nc1ccccc1F,28µM*,2%,-2%,7%,1%,2%
N#C/C(=C\c1ccc(O)c(O)c1)C(N)=S,x,x,x,x,14µM*,x
CS(=O)(=O)c1cc([N+](=O)[O-])c(Sc2nc3ccccc3[nH]2)c([N+](=O)[O-])c1,22µM*,43%,u,0%,u,u
CCN1/C(=C\C=C\C2=[N+](CC)c3ccccc3C2(C)C)C(C)(C)c2ccccc21,46%,10µM*,-3%,u,21%,u
O=C(Nc1cccc(Cl)c1)OCC#CCCl,x,x,x,x,7.1µM*,x
C=CCN1CCc2cccc3c2[C@H]1Cc1ccc(O)c(O)c1-3,-28%,1.6µM*,-9%,u,u,u
CSc1nsc(/C=C/Nc2ccc(O)cc2C)c1C#N,-59%,-7%,u,-18%,18µM*,-12%
CC(C)CC(OC(=O)c1ccco1)C(=O)NC1CCCC1 (stereo not drawn),10%,-2%,-9%,-16%,x,-2%
Cn1c(=O)c2sccc2n2c(CCCC(=O)Nc3ccc(Oc4ccccc4)cc3)nnc12,x,x,-2%,x,x,-1%
COc1ccccc1-c1n[nH]c(=S)n1-c1ccccc1,8%,-24%,-12%,0%,-13%,u
CCCCn1c(C2CC(=O)N(c3ccc(OCC)cc3)C2)nc2ccccc21 (stereo not drawn),x,x,12%,x,x,2%
